# Source: PubChem
# Rows were chosen to be rich in hits. Some 2.4% of all compounds tested hit in one or more screens of this group.
# POLB inh: blocks human DNA polymerase beta activity. Pol beta primer extension/strand displacement, fluorescence kinetic. Potency, µM (highest dose often 114 µM), without a hit: at the highest dose activity change, negative = inhibition, most hits filed as inhibitors. actives 1.3% (n = 340,000). P06746. AID 485314; note: % is set by controls: 0 for no effect and ±100 for the full control effect
#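 10 nM enzyme + cpd, 15 min RT; start with substrate 50 nM final; read 0 min and after 10 min RT. Corrected, normalized data; 4-parameter Hill curve fit.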
# WRN helicase inh: inhibitors of human WRN helicase. Q14191. WRN helicase unwinding, fluorescent forked duplex, kinetic. Potency, µM (series often up to 114 µM), for the others: at the top dose activity change, negative = inhibition, usual class: inhibitors. actives 0.46% (n = 360,000). AID 651768; note: % is set by controls: 0 for no effect and ±100 for the full control effect; nearly all actives have a fitted effect of over 55% in size
#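 WRN at 20 nM final preincubated with compound 15 min at room temperature; reaction started with 100 nM fluorophore/quencher forked duplex oligonucleotide and 2 mM ATP final. Unwinding followed kinetically by red fluorescence (ex 525, em 598 nm).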
# Pol kappa inh-1: inhibitors of human DNA polymerase kappa | purified Pol kappa, fluorescent DNA synthesis assay, 10 min | Potency, µM (series often up to 107 µM), for the others: at the highest dose activity, negative = inhibition, actives largely listed as inhibitors | actives 0.53% (n = 400,000) | AID 588579; note: % is set by controls: 0 for no effect and ±100 for the full control effect
# Target sequence (Q9UBT6 whole entry, looked up): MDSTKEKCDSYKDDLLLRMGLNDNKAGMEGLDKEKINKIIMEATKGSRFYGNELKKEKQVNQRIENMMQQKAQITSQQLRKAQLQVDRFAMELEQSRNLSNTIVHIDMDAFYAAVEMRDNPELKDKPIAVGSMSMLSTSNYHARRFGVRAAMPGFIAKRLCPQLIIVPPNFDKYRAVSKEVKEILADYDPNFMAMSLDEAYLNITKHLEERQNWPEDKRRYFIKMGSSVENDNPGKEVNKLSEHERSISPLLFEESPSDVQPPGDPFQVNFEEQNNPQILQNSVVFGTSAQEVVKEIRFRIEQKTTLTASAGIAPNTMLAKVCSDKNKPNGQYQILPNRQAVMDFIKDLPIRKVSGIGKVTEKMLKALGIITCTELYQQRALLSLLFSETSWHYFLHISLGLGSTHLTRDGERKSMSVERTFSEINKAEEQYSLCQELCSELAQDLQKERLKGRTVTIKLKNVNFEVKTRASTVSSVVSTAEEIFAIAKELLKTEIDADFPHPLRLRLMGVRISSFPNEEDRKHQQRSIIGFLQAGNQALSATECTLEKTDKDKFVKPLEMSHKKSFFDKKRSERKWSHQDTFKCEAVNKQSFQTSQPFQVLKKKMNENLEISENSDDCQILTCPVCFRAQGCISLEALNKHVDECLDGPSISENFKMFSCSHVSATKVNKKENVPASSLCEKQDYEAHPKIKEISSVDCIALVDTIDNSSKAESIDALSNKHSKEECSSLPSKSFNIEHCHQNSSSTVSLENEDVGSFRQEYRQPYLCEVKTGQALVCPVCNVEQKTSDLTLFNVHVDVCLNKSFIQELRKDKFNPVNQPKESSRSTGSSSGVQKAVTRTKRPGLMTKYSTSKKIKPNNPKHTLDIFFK
#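 First, compounds were pin-transferred onto 10 nM Pol kappa. After 15 min at room temperature, substrate was added to 50 nM final. Fluorescence was then measured kinetically at 0 and 10 min.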
# Pol iota inh: blocks human DNA polymerase iota activity | Q9UNA4 | Pol iota fluorescent replication assay, 10 min | Potency, µM (highest dose often 115 µM), for the others: at the top dose activity, negative = inhibition, hits mostly inhibitors | actives 1% (n = 390,000) | AID 588590
#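 Fluorescent replication assay read twice, at 0 min and 10 min after adding 50 nM (final) substrate. Enzyme (10 nM) and compounds were first incubated 15 min at room temperature; enzyme-free buffer wells were negative controls.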
# Pol eta inh-1: inhibitors of human DNA polymerase eta. Q9Y253. recombinant Pol eta, fluorescent DNA replication assay. Potency, µM (doses to about 114 µM), for inactives: top-dose activity change, negative = inhibition, actives largely listed as inhibitors. actives 1.2% (n = 390,000); note: % is set by controls: 0 for no effect and ±100 for the full control effect
#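 Pol eta at 10 nM preincubated with compounds 15 min at room temperature; reaction started with fluorescent substrate (50 nM final) and read kinetically at 0 and 10 min.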
# FEN1 inhibitor: inhibitors of human flap endonuclease 1; Recombinant FEN1 flap cleavage, fluorescence, 15 min; Potency, µM (titrated, usually from 114 µM), inactives show at the highest dose activity change, negative = inhibition, usual class: inhibitors; actives 0.35% (n = 390,000); AID 588795; note: % is set by controls: 0 for no effect and ±100 for the full control effect; nearly all actives have a fitted effect of over 65% in size
#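 Compounds are tested as a concentration series against 10 nM FEN1; after a 15 min room-temperature preincubation, 50 nM substrate starts cleavage, with plate reads at 0 and 15 min. Normalized responses are fitted by a Hill equation.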
# Pol kappa inh-2: confirmation of human DNA polymerase kappa inhibitors | actives 76% (n = 920) | Potency, µM, usual class: inhibitors | purified Pol-kappa, fluorescent strand-displacement substrate | shares compounds with Pol eta inh-1
# Pol eta inh-2: confirmation of human DNA polymerase eta inhibitors; actives 64% (n = 2,600); shares compounds with Pol eta inh-1; Potency, µM, most hits filed as inhibitors; Pol eta primer extension, TAMRA/BHQ fluorescence, 10 min
# * hit, by the source's call; ? = inconclusive; · = not tested or not shown; [ ] = remark or other dose. Calls come from the whole dose curve; as a rule, active = well fitted curve in the direction sought with a large enough effect; inconclusive = small, poorly fitted or top-dose-only effect, or another doubt; inactive = no such curve, though single readings can be large; an effect the other way counts as inactive or inconclusive. Potency is the fitted concentration of half-maximal effect.
SMILES,POLB inh,WRN helicase inh,Pol kappa inh-1,Pol iota inh,Pol eta inh-1,FEN1 inhibitor,Pol eta inh-2,others
Cc1nn(CC(=O)NC2CCCCC2)c(=O)c2cc3cc(F)ccc3n12,4%,·,-11%,33%,-15%,-1%,·,
COc1ccc(CCNC(=O)C(=O)NCC(c2ccco2)S(=O)(=O)c2ccc(C)cc2)cc1 (stereo not drawn),-5%,·,1%[60.1 µM],-8%,9%,-3%,·,
Cc1cccc(Cn2c(C)c(C)c3cc(C(=O)NCc4ccco4)ccc32)c1,?,·,-15%,-10%,79µM*,8%,?,
Cc1c(C(=O)O)cccc1-c1ccc(C=O)o1,28µM*,-19%[57.1 µM],?,?,5µM*,-12%,85*,
O=C(O)c1cccc(NC(=O)c2ccc3c(c2)C(=O)N(Cc2ccco2)C3=O)c1,?,-19%[11.6 µM],?,50µM*,18µM*,-8%,43*,Pol kappa inh-2=67*
O=C(/C=C/c1ccc(NC(=O)c2ccccc2-c2ccccc2C(=O)O)cc1)c1ccccc1,-25%,?,-25%,?,11µM*,-2%,30*,
CC1(C(=O)NNC(=O)c2ccc(=O)oc2)CC1Br (stereo not drawn),?,?,?,?,20µM*,-6%,34*,
COc1ccc(Cl)cc1NC(=O)CSc1nc(-c2ccco2)cc(C(F)(F)F)n1,18%,·,-8%,1%,-2%,-22%,·,
Cc1ccc2c(=O)cc(C(=O)Nc3nc4ccc(Cl)cc4s3)oc2c1C,6.3µM*,·,?,?,79µM*,?,?,
Cc1[nH]n(-c2ccccc2)c(=O)c1C=Nc1cnc2ccccc2c1,?,-12%,-2%,?,?,17%,·,
CC1(C)OC(=O)C(=Cc2ccc(-c3ccc(Cl)c(C(=O)O)c3)o2)C(=O)O1,?,45µM*,40µM*,?,10µM*,?,27*,
CCN(CC)c1cc(C)c2cc(NC(=O)/C=C/c3cc(OC)c(OC)c(OC)c3)ccc2n1,2%,·,-45%,?,-24%,-13%,·,
CCOc1ccc(NC(=O)CN2C(=O)C3(SCC(=O)N3c3ccc(F)cc3)c3ccccc32)cc1 (stereo not drawn),2%,·,0%,3%,-21%,-4%,·,
O=C(N/N=C/c1ccncc1)c1cc([N+](=O)[O-])cc([N+](=O)[O-])c1O,0%,-21%[57.1 µM],-5%,?,25µM*,-12%,?,
Cc1nnc(SCC(=O)NCc2ccco2)[nH]c1=O,0%,-24%[57.1 µM],?,?,32µM*,1%,30*,
COc1ccc(C(=O)Nc2cccc(-c3nc4cccnc4s3)c2C)c(OC)c1,2%,·,?,79µM*,-4%,-2%,·,Pol kappa inh-2=47*
CCOc1ccc(-c2cn3c(n2)sc2cc(C(=O)NCCc4ccc(OC)c(OC)c4)ccc23)cc1,-26%,·,-3%,-23%,-1%,1%,·,
